Paper PMC11006913
Changes are numbered by the printed parent chain.

How the values were obtained:
Experiment in all cases: PBM; 200 nM protein, PBS
Conditions in all cases: dsDNA, one strand shown
SIX6 [1] = target: T1, SIX6 (Homo sapiens, UniProt O95475 114-200, T165P)
T1 sequence: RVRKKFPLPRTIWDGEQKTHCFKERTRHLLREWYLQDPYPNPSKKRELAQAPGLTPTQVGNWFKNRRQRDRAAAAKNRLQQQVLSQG

SIX6 [2] = target: T2, SIX6 (Homo sapiens, UniProt O95475 114-200, T165G)
T2 sequence: T1 sequence with P52G

SIX6 [3] = target: T3, SIX6 (Homo sapiens, UniProt O95475 114-200, T139Q)
T3 sequence: T1 sequence with T26Q, P52T

SIX6 [4] = target: T4, SIX6 (Homo sapiens, UniProt O95475 114-200, T165I)
T4 sequence: T1 sequence with P52I

PITX2 = PITX2 (Homo sapiens, UniProt Q99697 72-157)
NKX2-4 [5] = target: T5, NKX2-4 (Homo sapiens, UniProt Q9H2Z4 175-261, P217L)
T5 sequence: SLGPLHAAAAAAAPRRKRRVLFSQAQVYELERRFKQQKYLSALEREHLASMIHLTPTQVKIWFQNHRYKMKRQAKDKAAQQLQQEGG

NKX2-4 [6] = target: T6, NKX2-4 (Homo sapiens, UniProt Q9H2Z4 175-261, T231S)
T6 sequence: T5 sequence with L43P, T57S

NKX2-4 [7] = target: T7, NKX2-4 (Homo sapiens, UniProt Q9H2Z4 175-261)
T7 sequence: T5 sequence with L43P

NKX2-4 [8] = target: T8, NKX2-4 (Homo sapiens, UniProt Q9H2Z4 175-261, R246Q)
T8 sequence: T5 sequence with L43P, R72Q

NKX2-6 = target: T9, NKX2-6 (Homo sapiens, UniProt A6NCS4 118-204)
T9 sequence: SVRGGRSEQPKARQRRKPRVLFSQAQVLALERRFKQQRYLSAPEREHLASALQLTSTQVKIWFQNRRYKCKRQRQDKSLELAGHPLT

CCAGGTCC
binding signal (SIX6 [1]): 8.71 upbm affinity estimate (log intensity, higher = more binding, comparable within an allelic series)
binding signal (SIX6 [2]): 9.06 upbm affinity estimate (log intensity, higher = more binding, comparable within an allelic series)
binding signal (SIX6 [3]): 9.28 upbm affinity estimate (log intensity, higher = more binding, comparable within an allelic series)
binding signal (SIX6 [4]): 9.08 upbm affinity estimate (log intensity, higher = more binding, comparable within an allelic series)

AATTAATC
binding signal (PITX2): 12.4 upbm affinity estimate (log intensity, higher = more binding, comparable within an allelic series)

CCCCGGCG
binding signal (NKX2-4 [5]): 9.5 upbm affinity estimate (log intensity, higher = more binding, comparable within an allelic series)
binding signal (NKX2-4 [6]): 9.48 upbm affinity estimate (log intensity, higher = more binding, comparable within an allelic series)
binding signal (NKX2-4 [7]): 9.57 upbm affinity estimate (log intensity, higher = more binding, comparable within an allelic series)
binding signal (NKX2-4 [8]): 9.55 upbm affinity estimate (log intensity, higher = more binding, comparable within an allelic series)

GGAGCGCA
binding signal (SIX6 [1]): 8.9 upbm affinity estimate (log intensity, higher = more binding, comparable within an allelic series)
binding signal (SIX6 [2]): 8.87 upbm affinity estimate (log intensity, higher = more binding, comparable within an allelic series)
binding signal (SIX6 [3]): 8.78 upbm affinity estimate (log intensity, higher = more binding, comparable within an allelic series)
binding signal (SIX6 [4]): 8.91 upbm affinity estimate (log intensity, higher = more binding, comparable within an allelic series)

AATTAGTG
binding signal (NKX2-6): 11.9 upbm affinity estimate (log intensity, higher = more binding, comparable within an allelic series)
